According to PubChem BioAssay (EPA / NIEHS):
Active and inactive are the calls of the source. How the source made its calls: active means hit-call score of the fitted dose curve at least 0.9, where 1 is the maximum; inactive means score below 0.9.

What was measured:
Conditions in all cases: mRNA level, 48 h; actives raise or lower the signal
[1] = read-out: Alpha-fetoprotein (AFP) gene, AFP (gene 174); assay: LTEA_HepaRG_AFP: Life Technologies and Expression Analysis (LTEA) Assay for Alpha-fetoprotein (AFP) gene using HepaRG (AID 2283472)
In short: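 Differentiated human HepaRG cells exposed 48 h in serum-free induction medium, 8-point half-log series from 100 uM in 0.5% DMSO, duplicate. AFP mRNA by qRT-PCR, normalized to ACTB, GAPDH, POLR2A; bidirectional fit vs DMSO.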

BCL2L11 (gene 10018) = assay: LTEA_HepaRG_BCL2L11: Life Technologies and Expression Analysis (LTEA) Assay for Bcl-2 (BCL2L11) gene using HepaRG (AID 2283473)
In short: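 Cells were plated, cultured 48 h, switched to serum-free induction medium, then dosed in duplicate for 48 h at eight half-log concentrations up to 100 uM. Lysates underwent RNA isolation and TaqMan qRT-PCR; gain or loss versus DMSO was fitted.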

[2] = read-out: Apolipoprotein A-V (APOA5) gene, APOA5 (gene 116519); assay: LTEA_HepaRG_APOA5: Life Technologies and Expression Analysis (LTEA) Assay for Apolipoprotein A-V (APOA5) gene using HepaRG (AID 2283474)
In short: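 Human liver HepaRG cells are treated 48 h with test chemicals (100 uM top, half-log dilutions, 0.5% DMSO). APOA5 mRNA induction or loss is measured by qRT-PCR relative to vehicle.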

[3] = read-out: Apoptosis regulator Bcl-2 (Homo sapiens) (UniProt P10415); assay: LTEA_HepaRG_BCL2: Life Technologies and Expression Analysis (LTEA) Assay for Bcl-2 gene using HepaRG (AID 2283475)
In short: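 Differentiated human HepaRG cells in serum-free induction medium exposed 48 h, in duplicate, to 8-point half-log series from 100 uM in 0.5% DMSO. BCL2 mRNA by qRT-PCR (TaqMan/Fluidigm), normalized to ACTB, GAPDH, POLR2A; bidirectional fit against DMSO.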

[4] = read-out: Bcl-2 (BID) gene, BID (gene 637); assay: LTEA_HepaRG_BID: Life Technologies and Expression Analysis (LTEA) Assay for Bcl-2 (BID) gene using HepaRG (AID 2283476)
In short: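 Gene expression by qRT-PCR in HepaRG cells after 48 h exposure, duplicate wells, eight half-log concentrations topping at 100 uM in 0.5% DMSO. Normalized to ACTB, GAPDH, POLR2A; bidirectional fitting relative to DMSO.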

Caspase-3 (Homo sapiens) = Caspase-3 (Homo sapiens) (UniProt P42574); assay: LTEA_HepaRG_CASP3: Life Technologies and Expression Analysis (LTEA) Assay for cysteine-aspartic acid protease (CASP3) using HepaRG (AID 2283477)
Chain of Caspase-3 (Homo sapiens) (P42574 whole entry, looked up): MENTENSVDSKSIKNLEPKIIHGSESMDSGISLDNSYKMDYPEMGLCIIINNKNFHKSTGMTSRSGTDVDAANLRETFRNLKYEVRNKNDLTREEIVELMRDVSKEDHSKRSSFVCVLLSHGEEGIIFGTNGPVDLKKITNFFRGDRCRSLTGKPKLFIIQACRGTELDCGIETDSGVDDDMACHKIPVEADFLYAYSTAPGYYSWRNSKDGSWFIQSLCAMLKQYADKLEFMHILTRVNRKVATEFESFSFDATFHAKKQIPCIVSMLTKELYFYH
In short: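 In HepaRG liver cells dosed for 48 h at up to 100 uM (eight-point, duplicate), CASP3 expression changes are scored by qRT-PCR. Activity is fitted in both directions with 0.5% DMSO as baseline.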

[5] = read-out: Cytochrome P450 (CYP24A1), CYP24A1 (gene 1591); assay: LTEA_HepaRG_CYP24A1: Life Technologies and Expression Analysis (LTEA) Assay for Cytochrome P450 (CYP24A1) using HepaRG (AID 2283478)
In short: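 Human liver HepaRG cultures receive each chemical for 48 h across an eight-point half-log series topping at 100 uM in 0.5% DMSO. Induction or suppression of CYP24A1 mRNA is scored relative to vehicle after housekeeping-gene normalization.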

[6] = read-out: Cytochrome P450 (CYP1A2), CYP1A2 (gene 1544); assay: LTEA_HepaRG_CYP1A2: Life Technologies and Expression Analysis (LTEA) Assay for Cytochrome P450 (CYP1A2) using HepaRG (AID 2283479)
In short: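 Assesses CYP1A2 mRNA in human HepaRG liver cells after 48 h chemical exposure at up to 100 uM. Values come from qRT-PCR with bidirectional curve fitting relative to DMSO.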

[7] = read-out: cysteine-aspartic acid protease (CASP8), CASP8 (gene 841); assay: LTEA_HepaRG_CASP8: Life Technologies and Expression Analysis (LTEA) Assay for cysteine-aspartic acid protease (CASP8) using HepaRG (AID 2283480)
In short: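 Differentiated human HepaRG cells, plated 48 h then switched to serum-free induction medium, were exposed in duplicate for 48 h to 8 half-log concentrations up to 100 uM in 0.5% DMSO. CASP8 mRNA was quantified by qRT-PCR, normalized to ACTB/GAPDH/POLR2A.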

[8] = read-out: Cytochrome P450 (CYP2B6), CYP2B6 (gene 1555); assay: LTEA_HepaRG_CYP2B6: Life Technologies and Expression Analysis (LTEA) Assay for Cytochrome P450 (CYP2B6) using HepaRG (AID 2283481)
In short: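 Using 48 h treatment of HepaRG cells in serum-free induction medium, concentrations spanned half-log steps from 100 uM in 0.5% DMSO vehicle. CYP2B6 mRNA induction or loss is scored by qRT-PCR against DMSO.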

[9] = read-out: Cytochrome P450 2C19 (Homo sapiens) (UniProt P33261); assay: LTEA_HepaRG_CYP2C19: Life Technologies and Expression Analysis (LTEA) Assay for CYP2C19 using HepaRG (AID 2283482)
In short: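 Human HepaRG liver cells received test chemicals for 48 h (highest 100 uM, half-log dilutions in 0.5% DMSO). CYP2C19 mRNA induction or loss is read by multiplexed qRT-PCR and fitted in both directions versus vehicle.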

CYP2C8 (gene 1558) = assay: LTEA_HepaRG_CYP2C8: Life Technologies and Expression Analysis (LTEA) Assay for CYP2C8 using HepaRG (AID 2283483)
In short: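 Differentiated human HepaRG cells were exposed for 48 h in serum-free induction medium to eight half-log concentrations up to 100 uM in 0.5% DMSO, in duplicate. CYP2C8 mRNA was measured by TaqMan qRT-PCR, normalized to ACTB, GAPDH and POLR2A, and fitted bidirectionally against DMSO.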

CYP2C9 (gene 1559) = assay: LTEA_HepaRG_CYP2C9: Life Technologies and Expression Analysis (LTEA) Assay for CYP2C9 using HepaRG (AID 2283484)
In short: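 Differentiated human HepaRG cells were exposed 48 h in serum-free induction medium to eight half-log concentrations up to 100 uM in 0.5% DMSO. CYP2C9 mRNA was measured by qRT-PCR, normalized to ACTB, GAPDH and POLR2A, and fitted bidirectionally against DMSO.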

CYP2E1 (gene 1571) = assay: LTEA_HepaRG_CYP2E1: Life Technologies and Expression Analysis (LTEA) Assay for CYP2E1 using HepaRG (AID 2283485)
In short: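 HepaRG cells, plated 48 h, then exposed 48 h in serum-free induction medium to eight half-log concentrations from 100 uM in 0.5% DMSO, duplicate. CYP2E1 mRNA by qRT-PCR, normalized to ACTB/GAPDH/POLR2A; bidirectional fit versus DMSO.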

CYP4A11 (gene 1579) = assay: LTEA_HepaRG_CYP4A11: Life Technologies and Expression Analysis (LTEA) Assay for CYP4A11 using HepaRG (AID 2283486)
In short: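 Readout is CYP4A11 mRNA induction or suppression (qRT-PCR, ACTB/GAPDH/POLR2A normalization) in human HepaRG cells after 48 h chemical treatment, concentrations to 100 uM in 0.5% DMSO, fitted bidirectionally against vehicle.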

[10] = read-out: Cytochrome P450 3A4 (Homo sapiens) (UniProt P08684); assay: LTEA_HepaRG_CYP3A4: Life Technologies and Expression Analysis (LTEA) Assay for CYP3A4 using HepaRG (AID 2283487)
In short: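 Differentiated HepaRG cells, plated 48 h, then dosed 48 h in serum-free induction medium with 0.5% DMSO, 8 half-log concentrations up to 100 uM, duplicate. CYP3A4 mRNA by qRT-PCR, normalized to ACTB/GAPDH/POLR2A; bidirectional fit versus DMSO.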

[11] = read-out: DNA damage-inducible transcript 3 (DDIT3), DDIT3 (gene 1649); assay: LTEA_HepaRG_DDIT3: Life Technologies and Expression Analysis (LTEA) Assay for DNA damage-inducible transcript 3 (DDIT3) using HepaRG (AID 2283488)
In short: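 HepaRG cells, 48 h after plating, exposed 48 h in serum-free induction medium to 8 half-log concentrations up to 100 uM in 0.5% DMSO, in duplicate. DDIT3 mRNA measured by TaqMan qRT-PCR, normalized to ACTB, GAPDH and POLR2A. Fitted bidirectionally against DMSO.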

[12] = read-out: Pro-epidermal growth factor (Homo sapiens) (UniProt P01133); assay: LTEA_HepaRG_EGF: Life Technologies and Expression Analysis (LTEA) Assay for Epidermal growth factor (EGF) using HepaRG (AID 2283489)
In short: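 EGF expression changes in human HepaRG cells are scored by bidirectional fitting relative to 0.5% DMSO controls. Chemicals are tested at eight half-log concentrations up to 100 uM for 48 h in serum-free induction medium.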

[13] = read-out: Early growth response protein 1 (EGR1) transcription factor, EGR1 (gene 1958); assay: LTEA_HepaRG_EGR1: Life Technologies and Expression Analysis (LTEA) Assay for Early growth response protein 1 (EGR1) transcription factor using HepaRG (AID 2283490)
In short: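 Differentiated human HepaRG cells in serum-free induction medium were exposed in duplicate for 48 h to eight concentrations (top 100 uM, half-log steps) in 0.5% DMSO. EGR1 mRNA was quantified by qRT-PCR, normalized to ACTB, GAPDH and POLR2A, and fitted bidirectionally versus DMSO.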

[14] = read-out: Ezrin (EZR), EZR (gene 7430); assay: LTEA_HepaRG_EZR: Life Technologies and Expression Analysis (LTEA) Assay for Ezrin (EZR) using HepaRG (AID 2283491)
In short: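 EZR transcript levels came from Fluidigm qRT-PCR and were normalized to three housekeeping genes after 48 h chemical exposure of HepaRG cells. Dosing used an 8-point half-log series with a 100 uM top concentration in 0.5% DMSO, tested in duplicate; both directions were fitted versus vehicle.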

Chain of Apoptosis regulator Bcl-2 (Homo sapiens) (P10415 whole entry, looked up): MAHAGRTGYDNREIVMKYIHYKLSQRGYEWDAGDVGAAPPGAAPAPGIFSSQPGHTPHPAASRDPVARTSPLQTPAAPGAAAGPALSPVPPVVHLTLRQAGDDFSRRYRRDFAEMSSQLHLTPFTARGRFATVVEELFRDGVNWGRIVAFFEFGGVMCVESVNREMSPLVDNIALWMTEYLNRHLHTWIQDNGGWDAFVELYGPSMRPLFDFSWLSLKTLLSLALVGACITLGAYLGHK
Chain of Cytochrome P450 2C19 (Homo sapiens) (P33261 whole entry, looked up): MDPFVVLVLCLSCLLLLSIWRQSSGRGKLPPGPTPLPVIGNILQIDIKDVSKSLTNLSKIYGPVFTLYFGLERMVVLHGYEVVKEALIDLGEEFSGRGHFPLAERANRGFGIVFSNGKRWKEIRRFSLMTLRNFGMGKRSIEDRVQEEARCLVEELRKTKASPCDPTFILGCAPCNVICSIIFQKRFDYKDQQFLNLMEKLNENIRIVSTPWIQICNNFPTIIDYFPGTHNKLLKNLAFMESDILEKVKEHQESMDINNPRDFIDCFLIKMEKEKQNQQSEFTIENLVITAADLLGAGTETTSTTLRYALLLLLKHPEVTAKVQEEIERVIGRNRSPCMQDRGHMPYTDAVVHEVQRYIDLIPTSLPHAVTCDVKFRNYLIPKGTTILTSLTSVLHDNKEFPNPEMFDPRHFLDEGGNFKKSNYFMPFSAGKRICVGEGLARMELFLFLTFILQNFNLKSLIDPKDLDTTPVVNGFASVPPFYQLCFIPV
Chain of Cytochrome P450 3A4 (Homo sapiens) (P08684 whole entry, looked up): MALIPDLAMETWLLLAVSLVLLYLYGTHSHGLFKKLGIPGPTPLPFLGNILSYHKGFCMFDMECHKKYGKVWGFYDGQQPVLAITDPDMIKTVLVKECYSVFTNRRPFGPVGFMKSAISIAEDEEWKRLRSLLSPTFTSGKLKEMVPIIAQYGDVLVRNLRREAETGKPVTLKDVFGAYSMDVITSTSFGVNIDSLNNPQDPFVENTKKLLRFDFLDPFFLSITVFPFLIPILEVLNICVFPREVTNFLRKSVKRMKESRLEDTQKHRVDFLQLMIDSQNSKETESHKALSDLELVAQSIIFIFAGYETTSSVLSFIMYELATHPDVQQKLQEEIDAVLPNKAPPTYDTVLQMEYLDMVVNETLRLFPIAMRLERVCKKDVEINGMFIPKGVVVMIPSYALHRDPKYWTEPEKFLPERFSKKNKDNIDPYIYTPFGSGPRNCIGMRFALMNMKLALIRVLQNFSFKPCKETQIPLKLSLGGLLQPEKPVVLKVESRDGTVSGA

ClC1=C(Cl)C2(Cl)C3C(Cl)C=CC3C1(Cl)C2(Cl)Cl (stereo not drawn)
AC50 [1]: 22.7 µM (active) | outcome (BCL2L11 (gene 10018)): inactive | outcome [2]: inactive | outcome [3]: inactive | outcome [4]: inactive | outcome (Caspase-3 (Homo sapiens)): inactive | outcome [5]: inactive | outcome [6]: inactive | outcome [7]: inactive | AC50 [8]: 0.67 µM (active) | AC50 [9]: 2.22 µM (active) | outcome (CYP2C8 (gene 1558)): inactive | outcome (CYP2C9 (gene 1559)): inactive | AC50 (CYP2E1 (gene 1571)): 7.54 µM (active) | AC50 (CYP4A11 (gene 1579)): 16.1 µM (active) | AC50 [10]: 0.927 µM (active) | outcome [11]: inactive | outcome [12]: inactive | outcome [13]: inactive | outcome [14]: inactive

CC(C)(C)OOC(=O)c1ccccc1
outcome [1]: inactive | outcome (BCL2L11 (gene 10018)): inactive | outcome [2]: inactive | outcome [3]: inactive | outcome [4]: inactive | outcome (Caspase-3 (Homo sapiens)): inactive | outcome [5]: inactive | outcome [6]: inactive | outcome [7]: inactive | outcome [8]: inactive | outcome [9]: inactive | outcome (CYP2C8 (gene 1558)): inactive | outcome (CYP2C9 (gene 1559)): inactive | outcome (CYP2E1 (gene 1571)): inactive | outcome (CYP4A11 (gene 1579)): inactive | outcome [10]: inactive | outcome [11]: inactive | outcome [12]: inactive | outcome [13]: inactive | outcome [14]: inactive

COC(=O)Nc1nc2ccccc2[nH]1
outcome [1]: inactive | outcome (BCL2L11 (gene 10018)): inactive | outcome [2]: inactive | outcome [3]: inactive | outcome [4]: inactive | outcome (Caspase-3 (Homo sapiens)): inactive | outcome [5]: inactive | AC50 [6]: 31.8 µM (active) | outcome [7]: inactive | AC50 [8]: 3.97 µM (active) | outcome [9]: inactive | outcome (CYP2C8 (gene 1558)): inactive | outcome (CYP2C9 (gene 1559)): inactive | outcome (CYP2E1 (gene 1571)): inactive | outcome (CYP4A11 (gene 1579)): inactive | outcome [11]: inactive | outcome [12]: inactive | outcome [13]: inactive | outcome [14]: inactive

CC(O)CCO (stereo not drawn)
outcome [1]: inactive | outcome (BCL2L11 (gene 10018)): inactive | outcome [2]: inactive | outcome [3]: inactive | outcome [4]: inactive | outcome (Caspase-3 (Homo sapiens)): inactive | outcome [5]: inactive | outcome [6]: inactive | outcome [7]: inactive | outcome [8]: inactive | outcome [9]: inactive | outcome (CYP2C8 (gene 1558)): inactive | outcome (CYP2C9 (gene 1559)): inactive | outcome (CYP2E1 (gene 1571)): inactive | outcome (CYP4A11 (gene 1579)): inactive | outcome [10]: inactive | outcome [11]: inactive | outcome [12]: inactive | outcome [13]: inactive | outcome [14]: inactive

Cc1ccc(N)cc1
outcome [1]: inactive | outcome (BCL2L11 (gene 10018)): inactive | outcome [2]: inactive | outcome [3]: inactive | outcome [4]: inactive | outcome (Caspase-3 (Homo sapiens)): inactive | outcome [5]: inactive | outcome [6]: inactive | outcome [7]: inactive | AC50 [8]: 16.5 µM (active) | outcome [9]: inactive | outcome (CYP2C8 (gene 1558)): inactive | outcome (CYP2C9 (gene 1559)): inactive | outcome (CYP2E1 (gene 1571)): inactive | outcome (CYP4A11 (gene 1579)): inactive | outcome [10]: inactive | outcome [11]: inactive | outcome [12]: inactive | outcome [13]: inactive | outcome [14]: inactive

Cn1cc(-c2ccccc2)c(=O)c(-c2cccc(C(F)(F)F)c2)c1
outcome [1]: inactive | outcome (BCL2L11 (gene 10018)): inactive | outcome [2]: inactive | outcome [3]: inactive | outcome [4]: inactive | outcome (Caspase-3 (Homo sapiens)): inactive | outcome [5]: inactive | AC50 [6]: 87.5 µM (active) | outcome [7]: inactive | AC50 [8]: 1.09 µM (active) | AC50 [9]: 4.63 µM (active) | AC50 (CYP2C8 (gene 1558)): 3.59 µM (active) | AC50 (CYP2C9 (gene 1559)): 0.468 µM (active) | AC50 (CYP2E1 (gene 1571)): 11.9 µM (active) | outcome (CYP4A11 (gene 1579)): inactive | AC50 [11]: 89.8 µM (active) | outcome [12]: inactive | outcome [13]: inactive | outcome [14]: inactive
